Records with an inconclusive call do not appear. Calls of active or inactive are those of the source. Calls come from the whole dose curve; as a rule, active = well fitted cell-killing curve with a large enough effect; inconclusive = small, poorly fitted or top-dose-only effect, or effect the other way; inactive = no such curve, though single readings can be large or run the other way.
Key:
[1] = Quantitative High-Throughput drug screen in 47 multiple myeloma cell lines against the NCATS MIPE library collection: MM1R_ATCC cell viability assay (AID 1918981); note: nearly all actives have a fitted effect of over 35% in size
Outline: (§1)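 ATP-based CellTiter-Glo luminescence after 48 h drug exposure (37 °C, 5% CO2) of 500 myeloma cells per well. DMSO-only wells set 100% viability, media-only wells 0%; MIPE 4.0 library added by pin tool.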

[2] = Quantitative High-Throughput drug screen in 47 multiple myeloma cell lines against the NCATS MIPE library collection: LP1_DSMZ cell viability assay (AID 1918982); note: nearly all actives have a fitted effect of over 35% in size
Outline: as §1

[3] = Quantitative High-Throughput drug screen in 47 multiple myeloma cell lines against the NCATS MIPE library collection: KMS28PE_JCRB cell viability assay (AID 1918983); note: nearly all actives have a fitted effect of over 35% in size
Outline: as §1

[4] = Quantitative High-Throughput drug screen in 47 multiple myeloma cell lines against the NCATS MIPE library collection: L363_DSMZ cell viability assay (AID 1918984); note: nearly all actives have a fitted effect of over 40% in size
Outline: as §1

[5] = Quantitative High-Throughput drug screen in 47 multiple myeloma cell lines against the NCATS MIPE library collection: KMS34_JCRB cell viability assay (AID 1918985); note: nearly all actives have a fitted effect of over 40% in size
Outline: as §1

[6] = Quantitative High-Throughput drug screen in 47 multiple myeloma cell lines against the NCATS MIPE library collection: OCIMY7_PLB cell viability assay (AID 1918987); settings: OCI-MY7 myeloma viability, CellTiter-Glo ATP, 48 h; viability (% of DMSO): at 45.8 µM (top of the series); note: nearly all actives have a fitted effect of over 65% in size
Outline: as §1

[7] = Quantitative High-Throughput drug screen in 47 multiple myeloma cell lines against the NCATS MIPE library collection: OCIMY5_PLB cell viability assay (AID 1918988); note: nearly all actives have a fitted effect of over 65% in size
Outline: as §1

[8] = Quantitative High-Throughput drug screen in 47 multiple myeloma cell lines against the NCATS MIPE library collection: OPM1_PLB cell viability assay (AID 1918989); note: nearly all actives have a fitted effect of over 40% in size
Outline: as §1

[9] = Quantitative High-Throughput drug screen in 47 multiple myeloma cell lines against the NCATS MIPE library collection: SKMM1_PLB cell viability assay (AID 1919863); settings: SKMM1 myeloma viability, CellTiter-Glo ATP, 48 h; viability: stronger effect = lower value; note: nearly all actives have a fitted effect of over 35% in size
Outline: as §1

[10] = Quantitative High-Throughput drug screen in 47 multiple myeloma cell lines against the NCATS MIPE library collection: U266_ATCC cell viability assay (AID 1919864); note: nearly all actives have a fitted effect of over 35% in size
Outline: as §1

[11] = Quantitative High-Throughput drug screen in 47 multiple myeloma cell lines against the NCATS MIPE library collection: XG6_PLB cell viability assay (AID 1919865); note: nearly all actives have a fitted effect of over 40% in size
Outline: as §1

[12] = Quantitative High-Throughput drug screen in 47 multiple myeloma cell lines against the NCATS MIPE library collection: XG1_PLB cell viability assay (AID 1919866); note: nearly all actives have a fitted effect of over 35% in size
Outline: as §1

[13] = Quantitative High-Throughput drug screen in 47 multiple myeloma cell lines against the NCATS MIPE library collection: VP6_DJ cell viability assay (AID 1919867); note: nearly all actives have a fitted effect of over 40% in size
Outline: as §1

[14] = Quantitative High-Throughput drug screen in 47 multiple myeloma cell lines against the NCATS MIPE library collection: UTMC2_PLB cell viability assay (AID 1919868); settings: CellTiter-Glo ATP luminescence, 48 h; viability (% of DMSO control): at 45.8 µM (top of the series); note: nearly all actives have a fitted effect of over 55% in size
Outline: as §1

[15] = Quantitative High-Throughput drug screen in 47 multiple myeloma cell lines against the NCATS MIPE library collection: PE2_PLB cell viability assay (AID 1919869); note: nearly all actives have a fitted effect of over 35% in size
Outline: as §1

[16] = Quantitative High-Throughput drug screen in 47 multiple myeloma cell lines against the NCATS MIPE library collection: PCM6_Riken cell viability assay (AID 1919870); note: nearly all actives have a fitted effect of over 30% in size
Outline: as §1

[17] = Quantitative High-Throughput drug screen in 47 multiple myeloma cell lines against the NCATS MIPE library collection: RPMI8226_ATCC cell viability assay (AID 1919871); note: nearly all actives have a fitted effect of over 30% in size
Outline: as §1

[18] = Quantitative High-Throughput drug screen in 47 multiple myeloma cell lines against the NCATS MIPE library collection: KMS11_JCRBsus cell viability assay (AID 1919873); note: nearly all actives have a fitted effect of over 50% in size
Outline: as §1

[19] = Quantitative High-Throughput drug screen in 47 multiple myeloma cell lines against the NCATS MIPE library collection: KMS28BM_JCRB cell viability assay (AID 1919874); note: nearly all actives have a fitted effect of over 35% in size
Outline: as §1

[20] = Quantitative High-Throughput drug screen in 47 multiple myeloma cell lines against the NCATS MIPE library collection: OPM2_DSMZ cell viability assay (AID 1919872); note: nearly all actives have a fitted effect of over 30% in size
Outline: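 Luminescent ATP measurement with CellTiter-Glo gives viability, scaled between DMSO-only wells (100%) and media-only wells (0%). Cells, 500 per well, faced library compounds for 48 hours at 37C.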

Measured: Potency
Potency is the fitted concentration of half-maximal effect.

C[C@H](NCc1ccc(OCc2cccc(F)c2)cc1)C(N)=O
active: [1] 7.43 µM | [2] 11.8 µM | [3] 9.35 µM | [4] 1480 nM | [5] 10.5 µM | [6] 3320 nM | [7] 7.43 µM | [8] 2.64 µM | [9] 18.7 µM | [10] 7.43 µM | [11] 1.66 µM | [12] 3.72 µM | [13] 2350 nM | [14] 1.18 µM | [15] 2.09 µM | [16] 2.09 µM | [17] 16.6 µM | [18] 7.43 µM | [19] 5.9 µM

Oc1ccc(-c2ccc(-c3cc(Nc4cccc(CNC5CC5)c4)n[nH]3)cc2)c(O)c1
active: [1] 2.35 µM | [2] 2.64 µM | [3] 5.26 µM | [4] 148 nM | [5] 4.18 µM | [6] 4690 nM | [7] 1.48 µM | [8] 1.05 µM | [9] 5.26 µM | [10] 5.26 µM | [11] 0.418 µM | [13] 743 nM | [14] 1.32 µM | [15] 1.32 µM | [16] 0.59 µM | [17] 9.35 µM | [20] 4.69 µM | [18] 1.32 µM | [19] 1.32 µM

COc1cccc2c1C(=O)c1c(O)c3c(c(O)c1C2=O)C[C@@](O)(C(=O)CO)C[C@H]3O[C@H]1C[C@H](N)[C@H](O)[C@H](C)O1
active: [1] 0.0209 µM | [2] 0.0743 µM | [3] 0.166 µM | [4] 743 nM | [5] 0.235 µM | [6] 166 nM | [7] 0.166 µM | [8] 0.526 µM | [9] 0.209 µM | [10] 0.372 µM | [11] 0.132 µM | [12] 0.296 µM | [13] 264 nM | [15] 0.118 µM | [16] 0.105 µM | [20] 1.18 µM | [18] 0.743 µM | [19] 0.296 µM

C=CCNC1=C2C[C@@H](C)C[C@H](OC)[C@@H](O)[C@@H](C)C=C(C)[C@H](OC(N)=O)[C@@H](OC)C=CC=C(C)C(=O)NC(=CC1=O)C2=O
active: [1] 1.32 µM | [2] 5.9 µM | [3] 0.418 µM | [4] 26.4 nM | [5] 0.235 µM | [6] 833 nM | [7] 0.526 µM | [8] 1.32 µM | [9] 0.833 µM | [10] 0.833 µM | [11] 2.64 µM | [12] 0.662 µM | [13] 264 nM | [15] 4.18 µM | [16] 1.48 µM | [17] 1.05 µM | [20] 2.35 µM | [18] 0.059 µM

C=CC(=O)N1CCc2ccc(-n3c(=O)ccc4cnc5ccc(-c6cnn(C)c6)cc5c43)cc21
active: [1] 2.35 µM | [2] 1.48 µM | [3] 4.69 µM | [4] 833 nM | [5] 0.935 µM | [6] 833 nM | [7] 3.32 µM | [8] 0.833 µM | [9] 1.32 µM | [10] 3.32 µM | [11] 2.96 µM | [12] 1.32 µM | [13] 2960 nM | [14] 1.05 µM | [15] 1.66 µM | [16] 1.66 µM | [17] 1.05 µM | [20] 2.35 µM | [18] 0.418 µM | [19] 2.96 µM

C[C@H](NC(=O)C(C#N)=Cc1cccc(Br)n1)c1ccccc1
active: [1] 2.09 µM | [2] 5.9 µM | [3] 3.72 µM | [4] 11800 nM | [5] 7.43 µM | [6] 743 nM | [7] 2.64 µM | [8] 2.09 µM | [9] 3.72 µM | [10] 6.62 µM | [11] 2.35 µM | [12] 2.09 µM | [13] 2350 nM | [14] 3.32 µM | [15] 2.64 µM | [16] 2.09 µM | [17] 4.18 µM | [20] 7.43 µM | [18] 5.26 µM | [19] 7.43 µM

C=Cc1c(C)c2cc3nc(cc4[nH]c(cc5nc(cc1[nH]2)C(C)=C5CCC(=O)O)c(CCC(=O)OC)c4C)[C@@]1(C)C3=CC=C(C(=O)OC)[C@H]1C(=O)OC
active: [1] 0.0935 µM | [2] 1.05 µM | [3] 0.743 µM | [4] 526 nM | [5] 0.743 µM | [6] 662 nM | [7] 0.0418 µM | [8] 0.372 µM | [9] 0.743 µM | [10] 0.296 µM | [11] 0.0332 µM | [13] 118 nM | [14] 0.105 µM | [15] 0.209 µM | [16] 0.0833 µM | [20] 1.05 µM | [18] 9.35 µM | [19] 0.418 µM

CC(C)(O)Cn1c(NC(=O)c2ccc(-c3cn[nH]c3)s2)nc2cc(CN3CCOCC3)ccc21
active: [1] 1.66 µM | [2] 1.87 µM | [3] 1.48 µM | [4] 662 nM | [5] 1.32 µM | [6] 332 nM | [7] 1.32 µM | [8] 0.743 µM | [9] 2.96 µM | [10] 1.18 µM | [11] 1.87 µM | [12] 0.743 µM | [13] 743 nM | [14] 0.372 µM | [15] 1.32 µM | [16] 0.418 µM | [17] 2.35 µM | [20] 2.35 µM | [18] 0.743 µM

— PubChem BioAssay (NCATS)
